Assay outcomes from PubChem.
Shown is part of a subset that was picked to be rich in hits.
Dicer inh: blocks human Dicer maturation of pre-miR-21. z-score at 25 µM. 47,000 tested, 6% active. cat-ELCCA pre-miR-21 Dicer processing, chemiluminescence; hits give high values; in the data active = z-score above about 3, passing the limit was not always enough;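 also: higher signal means more uncleaved substrate so more Dicer inhibition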
Of the large screens only hits and unclear results are named; the others gave an inactive call.

COc1ccc(CN2CCC(N3CCCCC3)CC2)cc1Br	Dicer inh 3.7
Cn1nc(C(F)(F)F)c(-c2ccc(Br)cc2)c1NC(=O)C(C)(C)C	none
CC(=O)Nc1c(C)cc(Cl)cc1Cl	none
Cn1c(-c2ccccc2)cn2cc(-c3ccccc3)nc12	none
CC(=O)C1C(=O)CC(c2ccc(Cl)cc2)CC1=O (configuration not stated)	none
COc1ccc(C2Nc3ccc(C)cc3-c3cc(C)nn32)cc1 (configuration not stated)	none
CC1CC(=O)Nc2ccccc2N1C(=O)c1sc2ccccc2c1Cl (configuration not stated)	none
CCCCN1Cc2c(n(CC(=O)Nc3ccc(F)cc3)c3cc(-c4ccccc4)nn3c2=O)C1=O	none
CCOC(=O)NC(=S)Nc1ccc(N2CC(C)OC(C)C2)cc1 (configuration not stated)	none
CC(C)(C)C(=O)NCCNC(=O)c1nonc1N	none
Cc1ccc(OS(=O)(=O)c2cc(Cl)c(Cl)cc2Cl)c(Br)c1	none
CNC(=S)Nc1ccccc1-n1cccc1	none
Cc1ccc(Cn2c(NCc3ccco3)nc3c2c(=O)n(C)c(=O)n3C)cc1	none
O=C1C(=O)N(Cc2cccnc2)C(c2ccccc2Cl)/C1=C(\O)c1ccc(Cl)cc1 (configuration not stated)	none
CN1CCN(Cc2c(O)ccc3c(=O)c(-c4ccccc4)c(C(F)(F)F)oc23)CC1	none
CN(C)c1ccc(-c2nc3n(n2)C(c2cccnc2)C2=C(CC(C)(C)CC2=O)N3)cc1 (configuration not stated)	none
CN(C(=O)Cn1c(-c2cncs2)nc2ccccc21)c1ccccc1	none
COc1ccc(OC)c(C(=O)c2oc3ccccc3c2NC(=O)CSc2ccccn2)c1	Dicer inh 3.3
O=C(CN1C(=O)c2cccc3cccc1c23)NCCSCc1ccco1	none
Clc1cc2c(cc1CSc1ncnc3nc[nH]c13)OCO2	none
CCc1ccc2[nH]c3nc(SCC(=O)O)nnc3c2c1	none
O=C(NCc1ccc(S(=O)(=O)Nc2ccc3c(c2)OCCO3)s1)c1ccc(Cl)cc1	none
COc1ccccc1Oc1coc2cc(O)ccc2c1=O	none
COC(=O)C1=C(C)NC2=C(C(=O)CC(c3ccccc3OC)C2)C1c1ccc(C(=O)OC)cc1 (configuration not stated)	none
CCCCSC1=C(C#N)C(=O)NC(CC(C)C)S1 (configuration not stated)	none
Oc1cccc(C=NCCNc2nccc(C(F)(F)F)n2)c1	none
COC(=O)C1=C(C)NC2=C(C(=O)CCC2)C1c1cc(OC)ccc1OC (configuration not stated)	none
O=C(O)c1coc2c1/C(=N/Nc1c(Cl)cc(Cl)cc1Cl)CCC2	Dicer inh 3.8
O=C(O)CCc1nc2ccc(C(=O)O)cc2[nH]1	Dicer inh 3.7
CN(C)c1ccc(C2C(C#N)=C3N=C(N)c4ccccc4N3C3=C2C(=O)CC(C)(C)C3)cc1 (configuration not stated)	Dicer inh 6.9
Cc1ccc(C(O)c2cccnc2)o1 (configuration not stated)	none
O=C(CSc1nc2ccccc2nc1N1CCOCC1)N1CCN(C2CCCCC2)CC1	none
COc1ccc(NC(=O)C2=NNC(=O)CC2)cc1	none
CCCCOC(=O)C1=C(C)NC2=C(C(=O)CCC2)C1c1ccc(OCCC)c(OC)c1 (configuration not stated)	none
Cc1ccc(OCCSc2nc(N)cc(N)n2)c(C(C)C)c1	Dicer inh 4.9
O=C(O)c1cccc2c1-c1ccccc1C2	none
Cc1ccc(-n2cccc2)c([N+](=O)[O-])c1	none
CC(C)CNc1nc2c(c(=O)[nH]c(=O)n2C)n1C(C)C	none
CSCCC1Oc2ccccc2C2CC(c3ccccc3O)=NN12 (configuration not stated)	none
C=C1SC(=Nc2ccccc2Cl)N(C(=O)c2ccc([N+](=O)[O-])cc2)C1(C)C	none
Clc1ccccc1CN1CCN(Cc2ccco2)CC1	none
COc1cc2c(cc1OC)C(=O)CC(C)(C)O2	none
O=C(O)c1ccccc1NS(=O)(=O)c1ccc2c3c(cccc13)C(=O)S2	none
O=C(O)c1cnn2c1NC(c1ccc(Br)cc1)CC2C(F)(F)F (configuration not stated)	none
O=C(Nc1ccc(Cl)cc1)c1cnn(-c2ccccc2)c1C(F)(F)F	none
COc1ccc2nc(SCCN3CCOCC3)[nH]c2c1	none
CCC1C2=C(CC(C)(C)CC2=O)Nc2c1c(C)nn2-c1ccccc1 (configuration not stated)	none
Cc1ccc(C2/C(=C(\O)c3ccc(Cl)cc3)C(=O)C(=O)N2c2cccnc2)cc1 (configuration not stated)	none
CN(NC(=O)c1ccc(Cl)cc1)c1ncc(Cl)cc1C(F)(F)F	none
CCCCC(NC1CCS(=O)(=O)C1)C(=O)O (configuration not stated)	none
S=c1[nH]nc(CSc2nc(-c3ccccc3)cn2-c2ccccc2)n1-c1ccccc1	none
O=C(Oc1nsnc1N1CCOCC1)N1CCOCC1	Dicer inh 3.1
COc1ccc(C(=O)/C=C/Sc2nccc(C)n2)cc1	none
CSc1sc(C(=O)O)c(N)c1S(=O)(=O)C(C)C	none
C(#Cc1ccccc1)CNCCc1c[nH]c2ccccc12	Dicer inh 4.09
CC(CC(=O)O/N=C/c1c(Cl)cccc1Cl)S(=O)(=O)c1ccc(Cl)cc1 (configuration not stated)	none
COc1ccc(-c2nnc(SCCC(=O)O)o2)cc1	none
CCO/C=N\C1=C(C#N)C(c2ccc(OC)cc2)c2ccc3ccccc3c2O1 (configuration not stated)	none
COC(=O)/C(=C/C(=O)c1ccc(Cl)cc1)Nc1ccccc1	none
Cc1cc(=S)nc(-c2ccccn2)[nH]1	Dicer inh 6.9
CN1CCN(C(=O)c2cnn3c2NC(c2ccc(Br)cc2)CC3C(F)(F)F)CC1 (configuration not stated)	Dicer inh 4.7
Cc1cc(C)cc(NC(=O)N(CCC(=O)O)Cc2ccccc2)c1	none
O=C(c1cccs1)N1CCc2ccccc2C1	Dicer inh 3.7
C=CCNc1nc2c(c(=O)[nH]c(=O)n2C)n1CC	Dicer inh 3.19
